According to PubChem BioAssay (NCI):
Several values for one entry are separate records, joined by “and”; a condition that tells them apart may be missing. Equal entries are not always repeated. This is part of a sample that, as a whole, favours compounds with a hit. Of some 83,000 tested, about 20% had one in any assay.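 Compound tested at a single concentration for 48 hours in 96-well plates; a percent growth value below 10 was scored as active.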 A number with no mark means an inactive call. Activity calls are given as the source filed them.

Test system: MDA-MB-468 breast
Assay: NCI-60 one-dose screen, 48 h (100 = growth as untreated, 0 = no growth, -100 = all killed)
Conditions: 10 µM unless noted

SMILES	growth
O=C1c2ccccc2CN1c1ccccc1	101%
O=S(=O)(NCCCNc1nccc(-c2c(-c3cccc(F)c3)nc3sccn23)n1)c1cccc2ccccc12	59.3%
COc1ccc(C(O)c2cc3c(N)c(C(=O)Nc4cccc(Cl)c4C)sc3nc2C)cc1 (stereo not given)	8.74% (active)
NC(=O)c1ncn2c(=O)n(CCF)nnc12	48.4%
N#Cc1c(-c2ccc(F)cc2)c(C#N)c2c(C#N)c(N)nn2c1N	83.5%
CNC(=O)c1cc(Oc2ccc3nc(NC(=O)c4cc(C)cc(C)c4)sc3c2)ccn1	50.2%
CC(=O)N1N=C(c2ccc3c(c2)OCO3)CC1c1c(C)nn(-c2ccccc2)c1N(C)Cc1ccccc1 (stereo not given)	61.5%
CCCC(=O)OCC1OC(n2cnc3c(=S)nc(N)[nH]c32)C(OC(=O)CCC)C1OC(=O)CCC (stereo not given)	47.7%
Nc1cccc2cccc(O)c12	82.6%
C/C=C1\SC(=S)NC1=O	114%
CCNC(=O)Oc1ccc(/C(=C(/C)c2ccc(Cl)cc2)c2ccc(OCCN(C)C)cc2)cc1	67%
[O-]/[N+](=C\C=C\c1ccccc1)c1ccccc1	113%
COc1ccc(-c2cc(-c3ccc(N(C)C)cc3)n3c(n2)nc2ccccc23)cc1	50.8%
O=S(=O)(NCCCNc1nccc(-c2c(-c3cccc(F)c3)nc3sccn23)n1)c1cccc(F)c1	33%
CC(=O)c1cccc(O)c1	110%
Cc1[nH]c(N=Nc2ccccc2)nc1N=Nc1ccccc1	24.1%
CCOC(=O)c1sc2ncc(-c3ccc(C)cc3)n2c1C	102%
CN1C(=O)N(C)[C@H]2NC(NN)=N[C@H]21	101%
CC(C)CC(NC(=O)CN(Cc1ccccc1)S(C)(=O)=O)C(=O)O (stereo not given)	99.6%
OC(c1cc2ccc(C(F)(F)F)cc2c2cc(C(F)(F)F)ccc12)C1CCCCN1 (stereo not given)	-74% (active)

SMILES	growth
CN(C)CCOC1(Cc2ccc(Cl)cc2Cl)CCC(C(C)(C)C)CC1 (stereo not given)	-77.6% (active) and -87.3% (active)
Nc1c(C(=O)Nc2ccccc2)sc2nc3c(cc12)CCCC3	31.1%
Cc1ccc(N)c(O)c1	78.7%
CCN(CC)CCCCCCNc1cc(OC)cc2cccnc12	23.4%
Cc1ccccc1/C=C1\CN(C(=O)OC(C)(C)C)C/C(=C\c2ccccc2C)C1=O	36.7%
Cc1cccc(NC2=C(C#N)C(=O)NC3(CCCC3)S2)c1	101%
CNC(=O)c1cc(Oc2ccc(NC(=O)Nc3ccc(Cl)c(OC4CCCCC4)c3)c(F)c2)ccn1	15.5%
COc1ccc2c(c1)sc1nc(-c3ccccc3)c(-c3cccnc3)n12	90.1%
COc1cc([C@@H]2c3cc4c(cc3C(Br)[C@H]3COC(=O)[C@H]23)OCO4)cc(OC)c1OC (stereo not given in full)	-49.3% (active)
O=CN1CCCCC1	95.6%
CN1CCN(c2ccc3nc(/N=C/c4ccc5sc(-c6ccc([N+](=O)[O-])cc6)nc5c4)sc3c2)CC1	109%
CC(C)(C)N1CCC1CN (stereo not given)	97.2%
O=C1NN(c2ccccc2)C(c2ccc3c(c2)OCO3)N2CCC[C@@H]12 (stereo not given in full)	121%
CC(C)Cn1c2c(c(=S)[nH]c1=O)CCC2	112%
Fc1ccc(CNc2c3ccccc3nc3ccccc23)c(F)c1	-4.03% (active)
CCOC(=O)N1C=CC2C=CC1C1C=CC=CC2N1C(=O)OCC (stereo not given)	53.1%
COc1cccc(-c2nn(-c3ccccc3)cc2-c2ccnc(NCCNS(=O)(=O)c3ccc(Cl)cc3)c2)c1	16.9%
COc1cc2nc3cc([N+](=O)[O-])ccc3c(NCCCNCC(C)(C)O)c2cc1OC	-57.7% (active)
CCN(CC)CC(O)Cc1ccc(OC)cc1 (stereo not given)	97.9%
N#CC(C(=O)/C(=N/NC(=O)c1ccccc1O)C(C#N)c1ccccc1)c1ccccc1 (stereo not given)	67.1%
